Compounds without any hit were thinned out: in the full panel of roughly 79,000, 15% have a hit. Rule as the data show it: active = growth inhibition above about 70%; inactive = the rest.
Assays:
[1] = NCI Yeast Anticancer Drug Screen. Data for the rad52 strain (AID 147);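 also: 0% = growth of vehicle-treated control cultures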; settings: S. cerevisiae rad52 mutant growth inhibition, hits give high values
How it was run: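 Vehicle-treated cultures served as the reference for growth inhibition of compound-exposed yeast bearing a DNA repair mutation.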

[2] = NCI Yeast Anticancer Drug Screen. Data for the wt1 strain (AID 149);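 also: 0% = growth of vehicle-treated wt1 cultures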; settings: S. cerevisiae wt1 strain (SPY 50644) growth inhibition, hits give high values
How it was run: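 Compounds are added to wt1 yeast cultures. Growth is then measured. Inhibition is expressed relative to vehicle-treated controls.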

[3] = NCI Yeast Anticancer Drug Screen. Data for the rad50EPP+ strain (AID 151);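 also: 0% = growth of vehicle-treated control cultures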; settings: S. cerevisiae rad50 mutant strain, hits give high values
How it was run: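 In this screen, rad50EPP+ yeast were exposed to compounds. Growth inhibition was scored against vehicle-treated controls.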

[4] = NCI Yeast Anticancer Drug Screen. Data for the rad50 strain (AID 155);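 also: 0% = growth of vehicle-only cultures of the same strain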; settings: S. cerevisiae rad50 strain growth inhibition, hits give high values
How it was run: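 Inhibition values express reduced yeast growth in compound-treated cultures relative to vehicle-treated controls.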

[5] = NCI Yeast Anticancer Drug Screen. Data for the mec2-1 strain (AID 157); settings: S. cerevisiae mec2-1 strain, hits give high values
How it was run: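 Vehicle-treated cultures served as reference for growth inhibition of compound-exposed mec2-1 yeast.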

[6] = NCI Yeast Anticancer Drug Screen. Data for the rad14 strain (AID 159);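 also: 0% = growth of vehicle-treated control cultures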; settings: S. cerevisiae rad14 strain growth inhibition, hits give high values
How it was run: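 A mutant yeast strain defective in DNA damage repair is treated with compound; inhibition of its growth is scored against untreated, vehicle-exposed cultures.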

[7] = NCI Yeast Anticancer Drug Screen. Data for the sgs1 mgt1 strain (AID 161);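 also: 0% = growth of cultures given vehicle only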; settings: S. cerevisiae sgs1 mgt1 strain, hits give high values
How it was run: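 Mutant yeast exposed to compound; growth scored against vehicle-only wells.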

[8] = NCI Yeast Anticancer Drug Screen. Data for the CLN2oe strain (AID 163);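 also: 0% = growth of vehicle-only control cultures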; settings: S. cerevisiae CLN2oe strain, hits give high values
How it was run: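 Inhibition relative to vehicle-treated yeast is reported. Cells: strain with genetic alteration in cell-cycle control, grown with compound.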

[9] = NCI Yeast Anticancer Drug Screen. Data for the cln2 rad14 strain (AID 165);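 also: 0% = growth equal to vehicle treated cultures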; settings: S. cerevisiae cln2 rad14 strain, hits give high values
How it was run: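 Each compound was tested on cln2 rad14 yeast. Inhibition of growth was calculated against vehicle-exposed controls.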

[10] = NCI Yeast Anticancer Drug Screen. Data for the bub3 strain (AID 167); settings: S. cerevisiae bub3 mutant strain, hits give high values
How it was run: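 Steps: expose the mutant yeast strain to compound; grow alongside vehicle-treated cultures; measure growth; express inhibition against the vehicle cultures.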

[11] = NCI Yeast Anticancer Drug Screen. Data for the wt2 strain (AID 169);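 also: 0% = growth of vehicle-treated yeast cultures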; settings: S. cerevisiae wt2 strain growth inhibition, hits give high values
How it was run: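 Inhibition of yeast growth was determined after compound treatment, normalised to controls receiving only vehicle.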

[12] = NCI Yeast Anticancer Drug Screen. Data for the mlh1 strain (AID 171);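 also: 0% = growth of vehicle-treated control cultures of the same strain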; settings: S. cerevisiae mlh1 strain growth inhibition, hits give high values
How it was run: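 Vehicle-normalised growth inhibition of a repair- or checkpoint-altered yeast strain following compound treatment.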

[13] = NCI Yeast Anticancer Drug Screen. Data for the sgs1 strain (AID 173);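 also: 0% = growth of vehicle-only control cultures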; settings: S. cerevisiae sgs1 mutant, hits give high values
How it was run: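 Screen format: yeast with repair or checkpoint alterations, compound exposure, growth read relative to vehicle.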

[14] = NCI Yeast Anticancer Drug Screen. Data for the mlh1 rad18 strain (AID 175); settings: S. cerevisiae mlh1 rad18 strain growth inhibition, hits give high values
How it was run: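 Vehicle-treated cultures served as the reference for growth inhibition in a yeast strain carrying DNA damage repair alterations exposed to each compound.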

[15] = NCI Yeast Anticancer Drug Screen. Data for the rad18 strain (AID 177); settings: S. cerevisiae rad18 mutant growth inhibition, hits give high values
How it was run: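 Test articles were incubated with altered yeast defective in DNA damage repair. Results are given as inhibition of growth versus vehicle.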

[16] = at 5.0 µM (retest, dose inferred, filed as 0.5)
[17] = at 50.0 µM (retest, dose inferred, filed as 5.0)

Measured: growth inhibition

O=C(O)c1[nH]c(=O)c2ccccc2c1Nc1ccccc1
inactive: [1]; at 1.2 µM -2% | [1]; at 3.7 µM -1% | [1]; at 11.0 µM 2% | [1]; at 33.0 µM 4% | [1]; at 100.0 µM 3% | [2]; at 1.2 µM -1% | [2]; at 3.7 µM -2% | [2]; at 11.0 µM -2% | [2]; at 33.0 µM -1% | [2]; at 100.0 µM 1% | [3]; at 1.2 µM -3% | [3]; at 3.7 µM -2% | [3]; at 11.0 µM 0% | [3]; at 33.0 µM -1% | [3]; at 100.0 µM 6% | [4]; at 1.2 µM -3% | [4]; at 3.7 µM -1% | [4]; [16] -6% | [4]; at 11.0 µM 1% | [4]; at 33.0 µM 4% | [4]; [17] -11% | [4]; at 50.0 µM -0.85% | [4]; at 100.0 µM 0% | [5]; at 1.2 µM -3% | [5]; at 3.7 µM -3% | [5]; [16] -13% | [5]; at 11.0 µM -2% | [5]; at 33.0 µM 1% | [5]; [17] -24% | [5]; at 50.0 µM -1.2% | [5]; at 100.0 µM 3% | [6]; at 1.2 µM -3% | [6]; at 3.7 µM -3% | [6]; at 11.0 µM 1% | [6]; at 33.0 µM 1% | [6]; at 100.0 µM 2% | [7]; [16] 0% | [7]; [17] 5% | [7]; at 50.0 µM 10.3% | [8]; at 1.2 µM -3% | [8]; at 3.7 µM 1% | [8]; at 11.0 µM -2% | [8]; at 33.0 µM -1% | [8]; at 100.0 µM 1% | [9]; [16] -23% | [9]; [17] 41% | [9]; at 50.0 µM -10.4% | [10]; at 1.2 µM -2% | [10]; at 3.7 µM -2% | [10]; [16] -4% | [10]; at 11.0 µM -3% | [10]; at 33.0 µM -3% | [10]; [17] -11% | [10]; at 50.0 µM -6.6% | [10]; at 100.0 µM -2% | [11]; at 1.2 µM -3% | [11]; at 3.7 µM -3% | [11]; at 11.0 µM -2% | [11]; at 33.0 µM -4% | [11]; at 100.0 µM 0% | [12]; at 1.2 µM -2% | [12]; at 3.7 µM 0% | [12]; at 11.0 µM 0% | [12]; at 33.0 µM 1% | [12]; at 100.0 µM 4% | [13]; at 1.2 µM -7% | [13]; at 3.7 µM -3% | [13]; at 11.0 µM 1% | [13]; at 33.0 µM 1% | [13]; at 100.0 µM 2% | [14]; [16] -14% | [14]; [17] -8% | [14]; at 50.0 µM 7.5% | [15]; at 1.2 µM -2% | [15]; at 3.7 µM -1% | [15]; at 11.0 µM 0% | [15]; at 33.0 µM 0% | [15]; at 100.0 µM 6%

Source: PubChem BioAssay (NCI)
